Results with a measured potency or affinity are listed apart. Records with an inconclusive call do not appear. Calls of active or inactive are those of the source. How the calls were made is not given here.
Assay: OVCAR-3 cell viability loss – plate reader, dry powder samples, PAX8 inhibitor project, dose response (AID 743044)
Conditions: NIH:OVCAR-3 ovarian cancer cell viability; max activity: at 35 µM, stronger effect = lower value unless noted; series mostly up to 50 µM; activity change, negative = cytotoxicity: at the top concentration

Row | SMILES | max activity | activity change, negative = cytotoxicity
1 | C[C@H]1CCCCO[C@H](CN(C)C(=O)C2CCCCC2)[C@@H](C)CN([C@@H](C)CO)C(=O)c2cc(NC(=O)Nc3ccc(F)cc3)ccc2O1 | -23.8% (inactive) | –
2 | O=C(/C=C/c1ccccc1)Nc1cccc(C(=O)O)c1 | – | -31.6% (inactive)
3 | Cc1ccc2cccc(NS(=O)(=O)c3ccccc3)c2n1 | – | -121% (inactive)
4 | Cc1ccc(S(=O)(=O)Nc2ccc3c(c2)CC(=O)N([C@@H](C)CO)C[C@H](C)[C@@H](CN(C)C(=O)Nc2ccc(C(F)(F)F)cc2)O3)cc1 | 7.6% [at 2.1 µM, stronger effect = lower value] (inactive) | –
5 | O=C(NCCc1ccccc1)c1ccc2c(c1)OCCCO2 | – | -4.88% (inactive)

Assay: toxicity toward immortalized ovarian surface epithelium – cell-based, plate reader, dry powder samples, cytotoxicity control for PAX8 inhibitor project, dose response (AID 743045);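 further: 0% = neutral control median and -100% = positive control median; more negative values mean more cell killing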
Conditions: IOSE-T80 ovarian epithelial cells; series mostly up to 35 µM; activity change, negative = cytotoxicity: at the top concentration

Row | SMILES | activity change, negative = cytotoxicity
6 | C[C@H]1CCCCO[C@H](CN(C)C(=O)C2CCCCC2)[C@@H](C)CN([C@@H](C)CO)C(=O)c2cc(NC(=O)Nc3ccc(F)cc3)ccc2O1 | 8.25% (inactive)
7 | COc1ccc(S(=O)(=O)N(C)C[C@H]2OCCCC[C@H](C)Oc3ccc(NS(=O)(=O)c4ccc(F)cc4)cc3C(=O)N([C@@H](C)CO)C[C@@H]2C)cc1 | 9.59% (inactive)
8 | C[C@@H]1CN([C@H](C)CO)C(=O)c2cc(NC(=O)Nc3ccc(C(F)(F)F)cc3)ccc2O[C@@H](C)CCCCO[C@@H]1CN(C)C(=O)c1ccccc1 | 6.96% (inactive)
9 | C[C@H](CO)N1C[C@H](C)[C@@H](CN(C)C(=O)C2CCCCC2)OCCCC[C@H](C)Oc2ccc(NS(=O)(=O)c3ccc(Cl)cc3)cc2C1=O | 17.6% (inactive)
10 | Cc1ccc(S(=O)(=O)N(C)C[C@@H]2Oc3cc(C#Cc4ccncc4)ccc3S(=O)(=O)N([C@H](C)CO)C[C@H]2C)cc1 | -10.1% (inactive)
11 | COc1ccc(CN(C)C[C@H]2OCCCC[C@@H](C)Oc3ccc(NC(=O)Nc4ccc(F)cc4)cc3C(=O)N([C@@H](C)CO)C[C@@H]2C)cc1 | -1.14% (inactive)
12 | O=C(/C=C/c1ccccc1)Nc1cccc(C(=O)O)c1 | -22.2% [at 50 µM] (inactive)
13 | CO[C@@H]1CN(C)C(=O)c2cc(NC(=O)c3ccc(-c4ccccc4)cc3)ccc2OC[C@H](C)NC[C@H]1C | -16.3% [at 30 µM] (inactive)
14 | C[C@@H]1CN([C@H](C)CO)C(=O)c2cc(NC(=O)NC3CCCCC3)ccc2O[C@@H](C)CCCCO[C@H]1CN(C)Cc1ccc(C(F)(F)F)cc1 | 17.4% (inactive)
15 | Cc1cc(NC(=O)CCCS(=O)(=O)c2nc(-c3cccs3)cc(C(F)(F)F)n2)no1 | -95.1% [at 50 µM] (inactive)
16 | COc1ccc(S(=O)(=O)Nc2ccc3c(c2)CC(=O)N([C@@H](C)CO)C[C@@H](C)[C@@H](CN(C)Cc2ccc(-c4ccccc4)cc2)O3)cc1 | 7.97% (inactive)
17 | Cc1ccc(S(=O)(=O)N(C)C[C@@H]2Oc3cc(C#Cc4ccncc4)ccc3S(=O)(=O)N([C@H](C)CO)C[C@@H]2C)cc1 | -8.59% (inactive)
18 | Cc1ccc(S(=O)(=O)Nc2ccc3c(c2)nc(CCN2CCCC2)n3C)cc1 | 7.57% [at 50 µM] (inactive)
19 | C[C@@H]1CCCCO[C@H](CN(C)Cc2ccc(C(F)(F)F)cc2)[C@H](C)CN([C@@H](C)CO)C(=O)c2cc(NS(=O)(=O)c3ccc(F)cc3)ccc2O1 | -11% (inactive)
20 | Cc1ccc(S(=O)(=O)Nc2ccc3c(c2)CC(=O)N([C@@H](C)CO)C[C@H](C)[C@@H](CN(C)C(=O)Nc2ccc(C(F)(F)F)cc2)O3)cc1 | 10.9% (inactive)
21 | CC(C)CC#Cc1ccc2c(c1)O[C@H](CN(C)Cc1ccc(C(=O)O)cc1)[C@@H](C)CN([C@H](C)CO)S2(=O)=O | 1.4% (inactive)
22 | O=S(=O)(c1ccccc1F)N1CC[C@@H]2[C@H]1c1cc(-c3cccc(F)c3)ccc1N[C@@H]2CO | 24.8% (inactive)
23 | C[C@H](CO)N1C[C@H](C)[C@@H](CN(C)Cc2ccc(Cl)c(Cl)c2)Oc2ccc(NS(=O)(=O)c3ccccc3)cc2CC1=O | 3.3% (inactive)
24 | C[C@@H]1CN([C@H](C)CO)C(=O)c2cc(NC(=O)Nc3ccccc3)ccc2O[C@@H](C)CCCCO[C@@H]1CN(C)Cc1ccc(C(F)(F)F)cc1 | 12.1% (inactive)
25 | COc1cc(/C=C2\SC(=S)N(CCC(=O)N3CCCCC3)C2=O)cc(OC)c1OC | -81.6% [at 50 µM] (inactive)
26 | Cc1ccccc1S(=O)(=O)N1CC[C@@H]2[C@H](CO)Nc3ccc(-c4cccc(F)c4)cc3[C@@H]21 | -0.732% (inactive)
27 | CN(C)CCN(C(=O)/C=C/c1cccs1)c1nc2c(F)cc(F)cc2s1 | 11.1% [at 50 µM] (inactive)
28 | Cc1noc(C)c1S(=O)(=O)Nc1ccc2c(c1)C(=O)N([C@H](C)CO)C[C@H](C)[C@@H](CN(C)C(=O)Nc1ccc(C(F)(F)F)cc1)OCCCC[C@H](C)O2 | 6.25% (inactive)
29 | Cc1ccc(S(=O)(=O)Nc2ccc3c(c2)C(=O)N([C@@H](C)CO)C[C@@H](C)[C@H](CN(C)Cc2ccc(C(F)(F)F)cc2)OCCCC[C@H](C)O3)cc1 | 18% (inactive)
30 | COc1ccccc1C#Cc1ccc2c(c1)O[C@H](CN(C)Cc1cccnc1)[C@H](C)CN([C@@H](C)CO)S2(=O)=O | -2.27% (inactive)
31 | Cc1cc(C)c2sc(NNC(=O)c3ccc(S(=O)(=O)N4CCc5ccccc5C4)cc3)nc2c1 | -83% [at 50 µM] (inactive)

Source: PubChem BioAssay
